This is a sample that favours compounds with a hit; in the whole collection about 8% have one here.
TSHR antag = antagonists of human thyroid stimulating hormone receptor | 330,000 compounds, 0.2% hits | TSHR-expressing cells, TSH-stimulated cAMP HTRF, 2 h; hits give low values | activity change, negative = inhibition, % at 11.5 µM;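 active means activity change below a set negative limit, meaning inhibition stronger than a set level, cut at about -70% in these data; inconclusive means activity change between two set negative limits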
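Competitive HTRF cAMP read-out (cryptate anti-cAMP antibody, cAMP-d2; 30 min, room temperature) in freshly harvested TSHR cells. Compounds added before TSH at EC80 (4nM final), followed by 2 hours' incubation at 37 deg C.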
FBPA coupling cs = counter-screen for Giardia aldolase inhibitors: coupling enzyme system; 290,000 compounds, 0.67% hits; activity change, negative = inhibition, % at 58.2 µM, hits read low; AID 2472; coupling enzyme system counterscreen, AmpLite Red fluorescence; in the data active means activity change below about -30%
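Fluorescence at 525 nm excitation and 598 nm emission measured inhibition of the coupled detection system without aldolase. Compounds (at 57.5 uM final) were preincubated 10 min at room temperature with coupling enzyme reagent before a 20 min substrate/AmpLite Red step.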
ELG1 DNA repair = inhibitors of ELG1-dependent DNA repair in HEK293T cells | Potency, µM (series often up to 46.1 µM), actives largely listed as inhibitors | 330,000 compounds, 2.3% hits | HEK293T ELG1-luciferase reporter, luminescence, 16 h; DNA damage induced by 5-fluorouridine; further: nearly all actives have a fitted effect of over 55% in size
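HEK293T cells expressing luciferase-tagged ELG1 (2,000/well) received 5-Fluorouridine plus compound or DMSO for 16 hr at 37 °C. Luciferase was read by ONE-Glo luminescence after 30 min at room temperature.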
Gal4-VP16 FLuc = inhibits Gal4-VP16 luciferase reporter, ROR gamma counter-screen; Drosophila S2 Gal4-VP16 UAS-luciferase, luminescence, 20 h; Potency, µM (titrated, usually from 53.6 µM), most hits filed as inhibitors; 310,000 compounds, 3.5% hits; AID 2546;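 further: Gal4-VP16 expression switched on by copper sulfate through the metallothionein promoter; nearly all actives have a fitted effect of over 50% in size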
RORgamma inh = blocks mouse ROR gamma transcriptional activity. P51450. Drosophila S2 Gal4-RORgamma UAS-luciferase reporter, 20 h. Potency, µM (titrated, usually from 53.6 µM), actives largely listed as inhibitors. 310,000 compounds, 5.4% hits. AID 2551; further: nearly all actives have a fitted effect of over 60% in size
Target sequence (P51450 whole entry, looked up, the tested form may be a part): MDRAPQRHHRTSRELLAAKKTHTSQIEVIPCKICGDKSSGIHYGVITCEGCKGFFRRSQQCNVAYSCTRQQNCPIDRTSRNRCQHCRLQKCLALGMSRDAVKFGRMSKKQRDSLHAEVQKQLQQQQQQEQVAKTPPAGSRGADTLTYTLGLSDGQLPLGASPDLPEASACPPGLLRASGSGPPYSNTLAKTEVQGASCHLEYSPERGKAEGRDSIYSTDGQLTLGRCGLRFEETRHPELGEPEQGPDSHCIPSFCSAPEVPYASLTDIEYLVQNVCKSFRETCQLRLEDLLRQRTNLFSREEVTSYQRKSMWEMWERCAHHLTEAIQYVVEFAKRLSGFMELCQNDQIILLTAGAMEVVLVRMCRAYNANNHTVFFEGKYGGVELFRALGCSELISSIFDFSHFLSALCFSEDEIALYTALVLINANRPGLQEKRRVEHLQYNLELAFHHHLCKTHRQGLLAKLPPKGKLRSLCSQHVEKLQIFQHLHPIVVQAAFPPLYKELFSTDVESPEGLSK
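Drosophila S2 cells stably expressing Gal4-DBD/mouse RORγ fusion under metallothionein promoter plus UAS-luciferase; compound 1 h, then 700 uM CuSO4 induction for 20 h at ambient temperature; inhibition read as reduced luminescence.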
Each line names hits and unclear results; the compound was inactive in the other large screens. Unless noted, the call rests on the fitted dose curve; in most records, active means well fitted curve in the direction sought with a large enough effect; inconclusive means small, poorly fitted or top-dose-only effect, or another doubt; inactive means no such curve, though single readings can be large; an effect the other way counts as inactive or inconclusive.

Cn1nnc(NC(=S)NC(=O)/C=C/c2ccco2)n1	none
COc1ccc(CCNC(=O)C2CCCN(S(=O)(=O)c3ccccc3)C2)cc1 (stereo unspecified)	none (no result: FBPA coupling cs)
Cc1noc(C)c1-c1ccc2ncnc(NCc3ccccc3Cl)c2c1	none (no result: TSHR antag, ELG1 DNA repair)
CCCc1cc(=O)oc2cc(C)cc(OC(C)C(=O)NCc3ccncc3)c12 (stereo unspecified)	none
COc1ccccc1OCCNC(=O)c1cccc(S(=O)(=O)NCc2ccccc2)c1	ELG1 DNA repair inconclusive (no result: FBPA coupling cs, Gal4-VP16 FLuc, RORgamma inh)
CCCNC(=S)NNC(=O)c1cc(-c2cccnc2)nc2ccccc12	RORgamma inh inconclusive (no result: FBPA coupling cs)
CCOC(=O)C1CCCN(C(=S)NC(=O)c2cc(Br)ccc2Cl)C1 (stereo unspecified)	none (no result: FBPA coupling cs, Gal4-VP16 FLuc, RORgamma inh)
CCC(C)Sc1nnc(NS(=O)(=O)Cc2ccccc2)s1 (stereo unspecified)	none
COC(=O)C1=C[C@@H](C(=O)OC)C2C3=C(C(=O)[C@@]2(CC(C)C)NC(=O)c2ccccc2)[C@H](C)n2c(=O)n(C)c(=O)n2[C@@H]3C1 (stereo partly specified)	none (no result: TSHR antag, ELG1 DNA repair)
CCNc1nc(-c2ccc(OC(F)F)cc2)c(C)s1	ELG1 DNA repair inconclusive, RORgamma inh 11µM
CC(O)[C@@H](NC(=O)C1CCC(CNC(=O)[C@H](Cc2ccccc2)NC(=O)OC(C)(C)C)CC1)C(=O)O (stereo partly specified)	none
Cc1cc(CC(C)C)n(-c2nc3ccccc3c(=O)n2OCC(N)=O)n1	ELG1 DNA repair inconclusive, Gal4-VP16 FLuc 5.6µM, RORgamma inh 2.2µM
COc1ccc(-c2cc(C(=O)NC3=NCCS3)c3ccccc3n2)cc1OC	ELG1 DNA repair 16µM, RORgamma inh inconclusive
CC(N)=NCCC[C@H](N)C(=O)O	none (no result: TSHR antag, ELG1 DNA repair)
COc1ccc(NC(=S)Nc2cc(-c3ccccc3)[nH]n2)cc1Cl	ELG1 DNA repair inconclusive, Gal4-VP16 FLuc 2µM, RORgamma inh 2.82µM
COc1ccccc1-c1nc2cc(Cl)ccc2c(=O)n1O	Gal4-VP16 FLuc 2.51µM, RORgamma inh inconclusive
Cc1ccc(F)c(C2C3C=CCC(c4ccccc4)C3C(=O)N2Cc2ccccc2)c1 (stereo unspecified)	Gal4-VP16 FLuc inconclusive, RORgamma inh inconclusive (no result: TSHR antag, ELG1 DNA repair)
NNC(=S)Nc1ccc(Cl)cc1	Gal4-VP16 FLuc inconclusive, RORgamma inh 11µM
Cc1ccc(NC(=S)NCC2CCN(C(C)c3ccccc3)C2)cc1 (stereo unspecified)	Gal4-VP16 FLuc inconclusive, RORgamma inh inconclusive
O=C(COC(=O)C12CC3CC(CC(Br)(C3)C1)C2)Nc1cccc(S(=O)(=O)N2CCOCC2)c1	TSHR antag inconclusive, ELG1 DNA repair 16µM (no result: FBPA coupling cs, Gal4-VP16 FLuc, RORgamma inh)
Cc1nn(-c2cccc(Cl)c2)c(Cl)c1/C=N/NC(=O)c1cccs1	Gal4-VP16 FLuc 13µM, RORgamma inh inconclusive
CCOC(=O)c1sc(NC(=S)NC(=O)C23CC4CC(CC(C4)C2)C3)cc1C	Gal4-VP16 FLuc 10µM, RORgamma inh 6.3µM
NC1=CC(=O)c2cccc3cccc1c23	FBPA coupling cs -33.8, Gal4-VP16 FLuc 22.4µM, RORgamma inh 11.2µM
COc1cc(NC(=O)C2=C(N3CCOCC3)/C(=C/c3ccc(Cl)cc3)CC2)cc(OC)c1OC	ELG1 DNA repair 16.4µM, Gal4-VP16 FLuc inconclusive, RORgamma inh inconclusive
S=c1[nH]nc(CCc2ccc(Cl)cc2)o1	Gal4-VP16 FLuc inconclusive, RORgamma inh 7.9µM
Cc1ccc(-c2cc(C(=O)NN=C3CCCC3)c3ccccc3n2)cc1	ELG1 DNA repair inconclusive, Gal4-VP16 FLuc inconclusive, RORgamma inh 13µM
O=C(O)CN=C(NS(=O)(=O)c1ccccc1)c1ccccc1	none
COc1ccc2cc(C(=O)NCc3ccco3)c(=Nc3ccc(C(=O)O)cc3)oc2c1	ELG1 DNA repair inconclusive, Gal4-VP16 FLuc 2.8µM, RORgamma inh 1.1µM
COc1ccc(CNc2nc3ccccc3n2CCN2CCCCC2)cc1	ELG1 DNA repair inconclusive, RORgamma inh 15.8µM
COc1ccc(/C=C/C(=O)NCC(=O)N/N=C/c2cc(Br)ccc2OC)cc1	none
COc1ccc(CCNC(=O)c2nc(-c3cccs3)no2)cc1OC	ELG1 DNA repair 9.2µM, RORgamma inh inconclusive
CC/C(O)=C(\C#N)c1nnc2n1CCCCC2	Gal4-VP16 FLuc inconclusive, RORgamma inh 13µM (no result: FBPA coupling cs)
CCC1(c2ccccc2)NC(=O)NC1=O (stereo unspecified)	none (no result: TSHR antag, ELG1 DNA repair)
Nc1ccc(-c2ccc(N)c(O)c2)cc1O	none (no result: TSHR antag, FBPA coupling cs, ELG1 DNA repair)
CCc1ccccc1NC(=O)COC(=O)c1cccs1	none
CCOC(=O)c1sc(-c2ccccc2)cc1N	ELG1 DNA repair inconclusive (no result: Gal4-VP16 FLuc)
COc1cccc(CC(=O)OCC(=O)Nc2nnc(-c3ccccc3)o2)c1	none (no result: FBPA coupling cs, Gal4-VP16 FLuc, RORgamma inh)
O=C(NC(=S)Nc1cccc(NC(=O)c2ccccc2)c1)c1cccc([N+](=O)[O-])c1	RORgamma inh inconclusive
COC(=O)Cc1ccc(NC(=S)NCc2cccc(OC)c2)cc1	RORgamma inh 13µM
CC12CCC(c3n[nH]c(=S)nc31)C2(C)C (stereo unspecified)	Gal4-VP16 FLuc inconclusive, RORgamma inh 13µM
COc1ccc(S(=O)(=O)N2CCN(CC(=O)NC(Cc3ccccc3)C(C)=O)CC2)cc1 (stereo unspecified)	none (no result: TSHR antag, FBPA coupling cs, Gal4-VP16 FLuc, RORgamma inh)
COc1ccc(C(=O)Cn2cnc3ccccc3c2=O)c(OC)c1	Gal4-VP16 FLuc 8.9µM, RORgamma inh 4.5µM (no result: FBPA coupling cs)
O=C(CSc1ccccc1)Nc1nnc(COc2ccc(Cl)cc2)s1	Gal4-VP16 FLuc inconclusive, RORgamma inh 11.2µM
Cc1cc(C)n(-c2ccc([N+](=O)[O-])cc2-c2nn[nH]n2)n1	none
COc1cc(OC)cc(C(=O)NCC(=O)OCC(=O)/C=C2/N(C)c3ccccc3C2(C)C)c1	Gal4-VP16 FLuc 18µM
CCN(c1ccccc1)S(=O)(=O)c1ccc(C(=O)Nc2nnc(CSC)o2)cc1	ELG1 DNA repair inconclusive, Gal4-VP16 FLuc 0.89µM, RORgamma inh 0.35µM
CCn1c(CCc2ccccc2)n[nH]c1=S	Gal4-VP16 FLuc inconclusive, RORgamma inh 8.9µM
CC(/C=N/NC(=O)c1nnn(-c2nonc2N)c1CN1CCCCC1)=C\c1ccccc1	Gal4-VP16 FLuc inconclusive (no result: FBPA coupling cs)
O=C(NCCc1ccccc1)c1noc2c1CCc1ccccc1-2	ELG1 DNA repair inconclusive
O=C(CCN1C(=O)/C(=C\c2cccc(Br)c2)SC1=S)N1CCOCC1	none
C=CCNC(=S)Nc1ccc(Cl)cc1	Gal4-VP16 FLuc inconclusive, RORgamma inh 16µM
CN(C)N(C(=O)c1cc(-c2cccs2)nn1-c1ccccc1)C1CCS(=O)(=O)C1 (stereo unspecified)	ELG1 DNA repair inconclusive (no result: FBPA coupling cs, Gal4-VP16 FLuc, RORgamma inh)
